# In PubChem BioAssay (NCATS):
# Inconclusive results are not listed. A call without a number means that no potency is given here. Activity calls are given as the source filed them. Unless noted, the call rests on the fitted dose curve; in most records, active means well fitted curve in the direction sought with a large enough effect; inconclusive means small, poorly fitted or top-dose-only effect, or another doubt; inactive means no such curve, though single readings can be large; an effect the other way counts as inactive or inconclusive.
# Columns and labels:
# [1] = Validation of Assay for Modulators of Lamin A Splicing (AID 1459; active means well fitted curve in the direction sought with a large enough effect in the signal ratio; the % refers to the signal ratio;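 further: cells exposed to compound for two days before reading; ratio rise marks activators and ratio drop marks inhibitors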)
# Summary of the method: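 S3 HeLa cells stably expressing a lamin A-EGFP splicing minigene and DsRed2 were seeded at 600 cells/well in Opti-MEM with 2% FBS, pin-dosed, and incubated 48 hrs at 37 °C, 5% CO2. Laser-scanning cytometry (488 nm) gave GFP/RFP total intensity ratio.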
# [2] = qHTS Assay for Lipid Storage Modulators (AID 1519; calls by dose curve); conditions: Drosophila S3 cells, BODIPY lipid droplet/cell ratio, laser cytometry, cells loaded with oleic acid
# Summary of the method: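 Cells seeded at 5,000 per well were treated with compounds over a concentration series and loaded with oleic acid (400 uM, as added). Lipid droplet fluorescence (488 nm excitation, 500-530 nm channel) was read by laser-scanning cytometry and normalized to 20 uM Triacsin C.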
# [3] = target: DNA repair nuclease/redox regulator APEX1 (Homo sapiens) (UniProt P27695); assay: qHTS Validation Assay for Inhibitors of the Human Apurinic/apyrimidinic Endonuclease 1 (APE1) (AID 1705;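 further: TAMRA fluorescence gain over two minutes as APE1 cuts a quenched THF abasic duplex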)
# DNA repair nuclease/redox regulator APEX1 (Homo sapiens), sequence (P27695 whole entry, looked up): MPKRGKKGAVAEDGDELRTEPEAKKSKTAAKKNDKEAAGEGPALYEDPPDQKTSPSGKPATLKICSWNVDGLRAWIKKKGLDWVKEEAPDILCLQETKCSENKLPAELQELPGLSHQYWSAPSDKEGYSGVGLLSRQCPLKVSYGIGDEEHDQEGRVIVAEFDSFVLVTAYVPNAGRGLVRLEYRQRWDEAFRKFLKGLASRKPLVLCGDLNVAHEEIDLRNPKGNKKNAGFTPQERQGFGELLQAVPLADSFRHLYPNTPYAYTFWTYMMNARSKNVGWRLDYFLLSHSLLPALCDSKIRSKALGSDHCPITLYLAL
# Summary of the method: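 Human APE1 was preincubated with compound for 15 min at room temperature, then 50 nM (final) THF-abasic double-stranded DNA substrate bearing 5'-TAMRA and 3'-BHQ-2 was added. Incision-driven fluorescence rise (ex 525/em 598 nm) was read kinetically.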
# [4] = Counterscreen for APE1 Inhibitors: Fluorescent Dye Displacement Validation Assay (AID 1707)
# Summary of the method: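 Compounds are scored by their ability to displace Thiazole Orange (250 nM) from a 50 nM TAMRA-tagged duplex bearing a tetrahydrofuran abasic site. Buffer is 50 mM Tris-HCl pH7.5, 50mM NaCl, 2 mM MgCl2, 0.01% Tween-20.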
# [5] = target: Endonuclease 4 (Escherichia coli (strain K12)) (UniProt P0A6C1); assay: Counterscreen for APE1 Inhibitors: qHTS Validation Assay for Inhibitors of Endonuclease IV (AID 1708)
# Summary of the method: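 2 nM enzyme was preincubated with compounds for 15 min at room temperature in 50 mM Tris-HCl pH 7.5, 50 mM NaCl, 2 mM MgCl2, 1 mM DTT, 0.01% Tween-20. 50 nM THF-abasic TAMRA/BHQ-2 duplex substrate started the reaction.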
# [6] = qHTS for differential inhibitors of proliferation of Plasmodium falciparum line GB4 (AID 1816); conditions: Potency: Plasmodium falciparum GB4 proliferation inhibition;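 further: parasite growth measured after 72 h incubation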
# [7] = qHTS for differential inhibitors of proliferation of Plasmodium falciparum line 3D7 (AID 1876);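 further: parasite growth measured after three days of culture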
# [8] = qHTS for differential inhibitors of proliferation of Plasmodium falciparum line D10 (AID 1877);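 further: parasites grown with compound for 72 h before DNA staining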
# [9] = qHTS for differential inhibitors of proliferation of Plasmodium falciparum line Dd2 (AID 1882); conditions: Potency: Plasmodium falciparum Dd2 proliferation inhibition;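 further: compound exposure of 72 h on infected erythrocytes; nearly all actives have a fitted effect of over 65% in size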
# Summary of the method: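 SYBR Green I DNA fluorescence read-out, ex 485/em 535 nm. Signals were normalized to 0.29 uM artemisinin and DMSO wells, then corrected using vehicle-only plates flanking each stack. Parasite growth ran 72 h in erythrocytes before lysis.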
# [10] = qHTS for differential inhibitors of proliferation of Plasmodium falciparum line HB3 (AID 1886); conditions: Potency: Plasmodium falciparum HB3 proliferation inhibition;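 further: parasites grown with compound for 72 h before SYBR Green readout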
# [11] = qHTS Assay for Modulators of Human Peripheral Myelin Protein 22 (PMP22) Expression/Activity (AID 1967; active means well fitted curve in the direction sought with a large enough effect in the signal ratio; the % refers to the signal ratio)
# Summary of the method: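 MSC80 mouse Schwann cells stably carrying Pmp22 promoter–green click beetle luciferase plus EF-alpha–red luciferase control were dosed for 24h at 37 °C. Dual-colour luminescence was filter-overlap corrected; %Activity came from green/red ratio versus untreated cells.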
# [12] = target: Ferritin light chain (Equus caballus) (UniProt P02791); assay: qHTS Validation Assay for Identification of Novel General Anesthetics (AID 2323)
# Ferritin light chain (Equus caballus), sequence (P02791 2-175 limits assumed): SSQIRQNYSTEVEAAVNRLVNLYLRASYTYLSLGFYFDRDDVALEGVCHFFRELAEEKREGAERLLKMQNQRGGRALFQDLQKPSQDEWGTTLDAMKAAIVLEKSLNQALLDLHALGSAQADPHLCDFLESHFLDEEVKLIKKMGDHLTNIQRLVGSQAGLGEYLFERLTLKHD
# Summary of the method: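 Competitive displacement of profluorescent 1-aminoanthracene (1-AMA, 50% saturated solution in PBS) from 10 uM horse-spleen apoferritin. Compounds incubated 10 min at room temperature; fluorescence read at 380 nm excitation/535 nm emission, normalized to free 1-AMA and complex, fitted with four-parameter Hill equation.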
# [13] = target: ATP-dependent DNA helicase Q1 (Homo sapiens) (UniProt P46063); assay: qHTS Validation Assay for Inhibitors of RecQ-Like Dna Helicase 1 (RECQ1) (AID 2353)
# ATP-dependent DNA helicase Q1 (Homo sapiens), sequence (P46063 whole entry, looked up): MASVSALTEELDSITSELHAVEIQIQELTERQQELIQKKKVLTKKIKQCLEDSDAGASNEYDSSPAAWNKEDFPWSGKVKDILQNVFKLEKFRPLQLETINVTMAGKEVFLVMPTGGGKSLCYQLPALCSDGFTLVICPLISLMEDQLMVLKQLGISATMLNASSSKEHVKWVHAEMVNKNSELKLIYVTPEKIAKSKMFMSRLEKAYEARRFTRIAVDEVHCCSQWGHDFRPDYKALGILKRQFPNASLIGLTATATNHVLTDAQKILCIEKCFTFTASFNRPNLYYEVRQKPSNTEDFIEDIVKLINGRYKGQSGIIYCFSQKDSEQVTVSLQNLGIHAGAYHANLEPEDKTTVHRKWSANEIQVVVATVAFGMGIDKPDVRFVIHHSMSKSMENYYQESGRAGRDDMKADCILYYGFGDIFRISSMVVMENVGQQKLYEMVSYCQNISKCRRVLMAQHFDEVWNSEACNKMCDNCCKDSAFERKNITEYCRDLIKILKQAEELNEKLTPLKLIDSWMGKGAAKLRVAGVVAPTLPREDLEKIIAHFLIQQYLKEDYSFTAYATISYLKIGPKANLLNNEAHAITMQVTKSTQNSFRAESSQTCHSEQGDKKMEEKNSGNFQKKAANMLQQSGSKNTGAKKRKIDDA
# Summary of the method: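 50 nM RECQ1T1 preincubated 15 min with compound in Tris pH 8.0 buffer with MgCl2, DTT, Tween-20 and 2.5 ug/ml poly(dI-dC); started with 200 nM TAMRA/BHQ-2 forked duplex and 2 mM ATP. Unwinding read as fluorescence (525/598 nm), two reads 2 h apart.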
# [14] = target: RecQ-like DNA helicase BLM (Homo sapiens) (UniProt P54132); assay: qHTS Validation Assay for Inhibitors of Bloom's syndrome helicase (BLM) (AID 2364)
# RecQ-like DNA helicase BLM (Homo sapiens), sequence (P54132 whole entry, looked up): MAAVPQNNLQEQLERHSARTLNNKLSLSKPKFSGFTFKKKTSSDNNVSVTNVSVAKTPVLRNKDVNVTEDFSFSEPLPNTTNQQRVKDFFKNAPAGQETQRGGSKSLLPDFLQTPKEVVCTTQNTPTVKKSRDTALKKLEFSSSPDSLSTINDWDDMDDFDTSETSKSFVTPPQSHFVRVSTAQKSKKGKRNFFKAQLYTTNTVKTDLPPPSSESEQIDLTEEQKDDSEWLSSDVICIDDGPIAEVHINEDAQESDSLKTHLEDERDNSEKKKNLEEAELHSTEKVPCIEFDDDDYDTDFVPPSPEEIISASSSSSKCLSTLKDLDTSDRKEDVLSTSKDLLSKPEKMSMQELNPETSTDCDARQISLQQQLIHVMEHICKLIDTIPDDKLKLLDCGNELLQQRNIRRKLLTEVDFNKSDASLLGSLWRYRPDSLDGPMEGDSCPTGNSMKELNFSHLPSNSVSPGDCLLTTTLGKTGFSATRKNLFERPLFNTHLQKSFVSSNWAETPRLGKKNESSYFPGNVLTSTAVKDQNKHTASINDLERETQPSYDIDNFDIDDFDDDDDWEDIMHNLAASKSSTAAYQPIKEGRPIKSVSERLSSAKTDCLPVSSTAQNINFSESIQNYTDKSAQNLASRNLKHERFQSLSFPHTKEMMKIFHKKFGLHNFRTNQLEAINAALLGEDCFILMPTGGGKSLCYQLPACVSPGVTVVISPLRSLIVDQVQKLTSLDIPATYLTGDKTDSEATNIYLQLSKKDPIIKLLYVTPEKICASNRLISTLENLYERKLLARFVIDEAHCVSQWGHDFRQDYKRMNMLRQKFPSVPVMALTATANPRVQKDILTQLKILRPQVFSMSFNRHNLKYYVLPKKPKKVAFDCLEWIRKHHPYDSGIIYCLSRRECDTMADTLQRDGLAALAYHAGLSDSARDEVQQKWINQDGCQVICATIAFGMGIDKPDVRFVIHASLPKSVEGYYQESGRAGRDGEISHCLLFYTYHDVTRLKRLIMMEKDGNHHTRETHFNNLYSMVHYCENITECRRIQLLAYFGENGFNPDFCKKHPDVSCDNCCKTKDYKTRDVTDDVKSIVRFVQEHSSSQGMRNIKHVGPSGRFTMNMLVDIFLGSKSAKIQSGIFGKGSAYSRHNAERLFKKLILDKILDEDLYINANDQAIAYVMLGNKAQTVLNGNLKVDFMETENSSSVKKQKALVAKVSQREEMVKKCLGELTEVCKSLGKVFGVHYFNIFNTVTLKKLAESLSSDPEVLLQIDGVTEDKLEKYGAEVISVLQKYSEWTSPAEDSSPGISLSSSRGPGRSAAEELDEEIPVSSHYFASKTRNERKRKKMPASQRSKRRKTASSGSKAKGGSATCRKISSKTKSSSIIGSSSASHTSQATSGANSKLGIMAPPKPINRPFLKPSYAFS
# Summary of the method: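 BLM 50 nM in 25 mM Tris-HCl pH 8.0, 5 mM NaCl, 2 mM MgCl2, 1 mM DTT, 0.01% Tween-20, 2.5 ug/ml poly(dI-dC); 15 min cpd preinc, RT. Start: 200 nM forked DNA + 2 mM ATP (final). TAMRA read, 2 reads 2 h apart.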
# [15] = Cytometric Cell-Based qHTS for Inhibitors of the mTORC1 Signaling Pathway in MEF (Tsc2-/-, p53-/-) Cells (AID 2660);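 further: percent of cells above a phospho-rpS6 to PI ratio cutoff in each well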
# Summary of the method: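 Immunofluorescence qHTS of rpS6 Ser235/236 phosphorylation: MEFs (Tsc2-/-, p53-/-) treated 24 h, 37 C, in DMEM + 10% FBS. Alexa-488 signal normalized to PI count, referenced to rapamycin (7.5 nM) and DMSO; PI cell number recorded for viability.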
# [16] = High Content Imaging Cell-Based qHTS for Inhibitors of the mTORC1 Signaling Pathway in MEF (Tsc2-/-, p53-/-) Cells (AID 2666); conditions: at 38.3 µM (top of the series);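 further: percent of cells scored positive for phospho-rpS6 Ser235/236 immunostaining by imaging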
# Summary of the method: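 Read-out: % positive cells per well, with thresholds from highest- and lowest-signal wells, based on phospho-rpS6 (Ser235/236) intensity normalized to Hoechst nuclear stain. Cells: Tsc2-/-, p53-/- MEFs carrying empty vector; compound 24 hrs, 37 degree Celsius.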
smiles,measurement,setting,value
Cc1cccc(/C=C/c2ccccc2)n1,outcome,[1],inactive
same,"activity change, negative = inhibition",[2]; at 57.5 µM (top of the series),1.78% (inactive)
same,max response,[2]; measured here: cell count channel max response,54.4%
same,max response,[2]; measured here: lipid channel max response,55.9%
same,Potency,[3],inactive
same,Potency,[4],inactive
same,Potency,[5],inactive
same,Potency,[6],inactive
same,Potency,[7],inactive
same,Potency,[8],inactive
same,Potency,[9],inactive
same,Potency,[10],inactive
same,outcome,[11],inactive
same,outcome,[12],inactive
same,Potency,[13],inactive
same,Potency,[14],inactive
same,outcome,[15],inactive
same,outcome,[16],inactive
